# Reference: PubChem BioAssay AID1159580 (chemical genetic matrix, 2015)
# In all, about 5,500 compounds went through this assay and about 2,000 (36%) were called active. About 18% were inconclusive and are not listed. The list shows a part of the results. Unmarked numbers belong to inactive results. No stated cut-off is given here; in the data, active means normalized growth mostly below about 0.91 (no sharp cut-off); inconclusive means no clear call, values can overlap the other calls; inactive means mostly above about 0.92. Where a SMILES comes first, the peptide text is derived from it. [ ]: non-standard residue; d: D form. Orn = NCCC[CH](N)C(=O)O
# Assay: chemical genetic growth profiling, strain panel (AID 1159580);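 further: tested at 20 µM; growth read once vehicle control cultures reached saturation at 30 °C; 1 = growth at the plate median or of vehicle wells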
# Settings: growth OD
compound,measurement,setting,value
CC(C)CC1NC(=O)C(CCCN)NC(=O)C(C(C)C)NC(=O)C2CCCN2C(=O)C(Cc2ccccc2)NC(=O)C(CC(C)C)NC(=O)C(CCCN)NC(=O)C(C(C)C)NC(=O)C2CCCN2C(=O)C(Cc2ccccc2)NC1=O (stereo unspecified) (cyclo(FPV[Orn]LFPV[Orn]L); configuration not given here),normalized growth,"S. cerevisiae deletion strains, locus YKL009W, strain mrt4, stronger effect = lower value",1.4 [resistant] (active)
same,normalized growth,"S. cerevisiae deletion strains, locus YKL068W, stronger effect = lower value",1.25 [resistant] (active)
same,normalized growth,"S. cerevisiae deletion strains, locus YKL085W, strain MDH1 (second series), stronger effect = lower value",1.11 [resistant] (active)
same,normalized growth,"S. cerevisiae deletion strains, locus YKL085W, strain MDH1, stronger effect = lower value",1.11 [resistant] (active)
same,normalized growth,"S. cerevisiae deletion strains, locus YKL160W, strain elf1, stronger effect = lower value",1.02
same,normalized growth,"S. cerevisiae deletion strains, locus YKL190W, strain CNB1, stronger effect = lower value",1.02
same,normalized growth,"S. cerevisiae deletion strains, locus YKR001C, strain vps1, stronger effect = lower value",0.236 (active)
same,normalized growth,"S. cerevisiae deletion strains, locus YKR026C, strain gcn3, stronger effect = lower value",1.04
same,normalized growth,"S. cerevisiae deletion strains, locus YKR091W, strain srl3, stronger effect = lower value",1.02
same,normalized growth,"S. cerevisiae deletion strains, locus YLL001W, strain dnm1, stronger effect = lower value",1.03
same,normalized growth,"S. cerevisiae deletion strains, locus YLL026W, stronger effect = lower value",1.02
same,normalized growth,"S. cerevisiae deletion strains, locus YLL041C, strain sdh2, stronger effect = lower value",1.02
same,normalized growth,"S. cerevisiae deletion strains, locus YLR027C, strain aat2, stronger effect = lower value",1.01
same,normalized growth,"S. cerevisiae deletion strains, locus YLR039C, strain RIC1, stronger effect = lower value",0.328 (active)
same,normalized growth,"S. cerevisiae deletion strains, locus YLR058C, strain SHM2, stronger effect = lower value",1
same,normalized growth,"S. cerevisiae deletion strains, locus YLR102C, strain apc9, stronger effect = lower value",1.01
same,normalized growth,"S. cerevisiae deletion strains, locus YLR113W, strain HOG1, stronger effect = lower value",0.971
same,normalized growth,"S. cerevisiae deletion strains, locus YLR221C, strain rsa3, stronger effect = lower value",1.04
same,normalized growth,"S. cerevisiae deletion strains, locus YLR258W, strain gsy2, stronger effect = lower value",1.04
same,normalized growth,"S. cerevisiae deletion strains, locus YLR262C, strain YPT6 (second series), stronger effect = lower value",0.293 (active)
same,normalized growth,"S. cerevisiae deletion strains, locus YLR262C, strain YPT6, stronger effect = lower value",0.285 (active)
same,normalized growth,"S. cerevisiae deletion strains, locus YLR268W, strain sec22, stronger effect = lower value",0.989
same,normalized growth,"S. cerevisiae deletion strains, locus YLR320W, strain mms22, stronger effect = lower value",1.02
same,normalized growth,"S. cerevisiae deletion strains, locus YLR330W, strain CHS5, stronger effect = lower value",1.01
same,normalized growth,"S. cerevisiae deletion strains, locus YLR342W, strain FKS1 (second series), stronger effect = lower value",0.857
same,normalized growth,"S. cerevisiae deletion strains, locus YLR342W, strain FKS1, stronger effect = lower value",1.02
same,normalized growth,"S. cerevisiae deletion strains, locus YLR357W, strain rsc2, stronger effect = lower value",0.968
same,normalized growth,"S. cerevisiae deletion strains, locus YLR370C, strain arc18, stronger effect = lower value",0.927
same,normalized growth,"S. cerevisiae deletion strains, locus YLR371W, strain rom2, stronger effect = lower value",1.01
same,normalized growth,"S. cerevisiae deletion strains, locus YLR384C, strain iki3, stronger effect = lower value",1.03
same,normalized growth,"S. cerevisiae deletion strains, locus YLR418C, strain cdc73, stronger effect = lower value",0.932
same,normalized growth,"S. cerevisiae deletion strains, locus YML016C, strain PPZ1, stronger effect = lower value",1.01
same,normalized growth,"S. cerevisiae deletion strains, locus YML032C, strain rad52, stronger effect = lower value",0.989
same,normalized growth,"S. cerevisiae deletion strains, locus YML120C, strain ndi1, stronger effect = lower value",1.02
same,normalized growth,"S. cerevisiae deletion strains, locus YML124C, strain tub3, stronger effect = lower value",1
same,normalized growth,"S. cerevisiae deletion strains, locus YMR058W, strain fet3, stronger effect = lower value",1.03
same,normalized growth,"S. cerevisiae deletion strains, locus YMR078C, strain ctf18, stronger effect = lower value",1.01
same,normalized growth,"S. cerevisiae deletion strains, locus YMR125W, strain sto1, stronger effect = lower value",0.999
same,normalized growth,"S. cerevisiae deletion strains, locus YMR129W, stronger effect = lower value",1.02
same,normalized growth,"S. cerevisiae deletion strains, locus YMR205C, strain PFK2, stronger effect = lower value",1.02
same,normalized growth,"S. cerevisiae deletion strains, locus YMR223W, strain ubp8, stronger effect = lower value",0.978
same,normalized growth,"S. cerevisiae deletion strains, locus YMR231W, strain pep5, stronger effect = lower value",0.324 (active)
same,normalized growth,"S. cerevisiae deletion strains, locus YMR263W, strain SAP30, stronger effect = lower value",1
same,normalized growth,"S. cerevisiae deletion strains, locus YMR307W, strain GAS1, stronger effect = lower value",0.833
same,normalized growth,"S. cerevisiae deletion strains, locus YNL067W, strain RPL9B, stronger effect = lower value",0.994
same,normalized growth,"S. cerevisiae deletion strains, locus YNL071W, strain lat1, stronger effect = lower value",1.03
same,normalized growth,"S. cerevisiae deletion strains, locus YNL128W, strain TEP1, stronger effect = lower value",1.03
same,normalized growth,"S. cerevisiae deletion strains, locus YNL153C, strain GIM3, stronger effect = lower value",1
same,normalized growth,"S. cerevisiae deletion strains, locus YNL183C, strain NPR1, stronger effect = lower value",0.948
same,normalized growth,"S. cerevisiae deletion strains, locus YNL209W, strain ssb2, stronger effect = lower value",1.01
same,normalized growth,"S. cerevisiae deletion strains, locus YNL233W, strain BNI4, stronger effect = lower value",0.982
same,normalized growth,"S. cerevisiae deletion strains, locus YNL248C, strain rpa49, stronger effect = lower value",1.03
same,normalized growth,"S. cerevisiae deletion strains, locus YNL250W, strain rad50, stronger effect = lower value",0.998
same,normalized growth,"S. cerevisiae deletion strains, locus YNL271C, strain bni1, stronger effect = lower value",0.995
same,normalized growth,"S. cerevisiae deletion strains, locus YNL298W, strain CLA4, stronger effect = lower value",0.967
same,normalized growth,"S. cerevisiae deletion strains, locus YNL307C, strain MCK1, stronger effect = lower value",0.991
same,normalized growth,"S. cerevisiae deletion strains, locus YNL322C, strain KRE1 (second series), stronger effect = lower value",1.06
same,normalized growth,"S. cerevisiae deletion strains, locus YNL322C, strain KRE1, stronger effect = lower value",1.01
same,normalized growth,"S. cerevisiae deletion strains, locus YNR049C, strain mso1, stronger effect = lower value",1.04
same,normalized growth,"S. cerevisiae deletion strains, locus YNR052C, strain pop2, stronger effect = lower value",0.984
same,normalized growth,"S. cerevisiae deletion strains, locus YOL006C, strain TOP1, stronger effect = lower value",0.122 (active)
same,normalized growth,"S. cerevisiae deletion strains, locus YOL012C, strain htz1",0.807
same,normalized growth,"S. cerevisiae deletion strains, locus YOL147C, strain pex11, stronger effect = lower value",1.01
same,normalized growth,"S. cerevisiae deletion strains, locus YOR001W, strain rrp6, stronger effect = lower value",1
same,normalized growth,"S. cerevisiae deletion strains, locus YOR061W, strain CKA2, stronger effect = lower value",1
same,normalized growth,"S. cerevisiae deletion strains, locus YOR069W, strain VPS5, stronger effect = lower value",1
same,normalized growth,"S. cerevisiae deletion strains, locus YOR070C, strain gyp1, stronger effect = lower value",1.03
same,normalized growth,"S. cerevisiae deletion strains, locus YOR080W, strain dia2, stronger effect = lower value",1.05
same,normalized growth,"S. cerevisiae deletion strains, locus YOR083W, strain WHI5, stronger effect = lower value",1.01
same,normalized growth,"S. cerevisiae deletion strains, locus YOR106W, strain vam3, stronger effect = lower value",1.01
same,normalized growth,"S. cerevisiae deletion strains, locus YOR136W, strain idh2, stronger effect = lower value",1
same,normalized growth,"S. cerevisiae deletion strains, locus YOR144C, strain elg1, stronger effect = lower value",1
same,normalized growth,"S. cerevisiae deletion strains, locus YOR184W, strain ser1, stronger effect = lower value",0.987
same,normalized growth,"S. cerevisiae deletion strains, locus YOR231W, strain MKK1, stronger effect = lower value",0.983
same,normalized growth,"S. cerevisiae deletion strains, locus YOR265W, strain rbl2, stronger effect = lower value",1.03
same,normalized growth,"S. cerevisiae deletion strains, locus YOR270C, strain vph1, stronger effect = lower value",0.468 (active)
same,normalized growth,"S. cerevisiae deletion strains, locus YOR290C, strain snf2, stronger effect = lower value",0.973
same,normalized growth,"S. cerevisiae deletion strains, locus YOR316C, strain cot1, stronger effect = lower value",1.01
same,normalized growth,"S. cerevisiae deletion strains, locus YPL051W, strain arl3, stronger effect = lower value",0.7 (active)
same,normalized growth,"S. cerevisiae deletion strains, locus YPL055C, strain LGE1, stronger effect = lower value",0.985
same,normalized growth,"S. cerevisiae deletion strains, locus YPL078C, strain atp4, stronger effect = lower value",1.02
same,normalized growth,"S. cerevisiae deletion strains, locus YPL106C, strain sse1, stronger effect = lower value",0.995
same,normalized growth,"S. cerevisiae deletion strains, locus YPL240C, strain hsp82, stronger effect = lower value",1.03
same,normalized growth,"S. cerevisiae deletion strains, locus YPL241C, strain CIN2, stronger effect = lower value",1.01
same,normalized growth,"S. cerevisiae deletion strains, locus YPL256C, strain CLN2, stronger effect = lower value",0.97
same,normalized growth,"S. cerevisiae deletion strains, locus YPR119W, strain clb2, stronger effect = lower value",1
same,normalized growth,"S. cerevisiae deletion strains, locus YPR141C, strain kar3, stronger effect = lower value",0.997
same,normalized growth,"S. cerevisiae deletion strains, locus YPR163C, strain tif3, stronger effect = lower value",0.953
same,normalized growth,"S. cerevisiae deletion strains, locus YPR167C, strain met16, stronger effect = lower value",1.01
same,normalized growth,"S. cerevisiae deletion strains, strain wtn01, stronger effect = lower value",0.988
same,normalized growth,"S. cerevisiae strains, strain wild type, stronger effect = lower value",1.04
